# Bioassay records deposited in PubChem by several laboratories.
# TRPM1 prom inh: inhibitors of MITF-driven TRPM1 promoter in melanoma cells. SK-MEL-5 TRPM1 promoter luciferase, 24 h. inhibition, % at 12.5 µM. actives 0.83% (n = 330,000). AID 488899;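 active means mean inhibition across replicates of 60% or more, whatever share of single replicates reaches that level; inconclusive means some that reach 60%, reason not given; inactive means mean inhibition across replicates below 60%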
# EBV LMP1 NFkB: Epstein-Barr LMP1 NF-kappaB reporter inhibition; LMP1-induced NF-kappaB luciferase reporter cells, luminescence; inhibition, % at 12.5 µM; actives 0.69% (n = 350,000); in the data active means inhibition above about 41%; inconclusive means no clear call, values can overlap the other calls;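 further: 0% = neutral control wells and 100% = reference inhibitor control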
# Gli-Sufu antag: antagonists of Gli-Sufu signaling; Sufu-KO-LIGHT fibroblasts, Gli luciferase reporter luminescence; inhibition, % at 5 µM; AID 588413; actives 0.74% (n = 340,000);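 active means inhibition above about 55%, limit read from the data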;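 further: 0% = DMSO-treated cells and 100% = wells with medium but no cells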
# Shn3 3UTR inh: reduces Shn3 3'UTR luciferase signal in osteoblasts; Clone20 osteoblast Shn3 3'UTR firefly luciferase, 24 h; inhibition, % at 12.5 µM; actives 0.52% (n = 360,000);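 active means mean inhibition of at least 75% with every replicate also reaching 75%; inconclusive means mean inhibition at least 75% but some replicate below; inactive means mean inhibition below 75%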;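 further: 0% = median of neutral control wells and 100% = pilot-screen positive control compound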
# Jurkat NFkB inh: lowers PMA/ionomycin-induced NF-kB signal in Jurkat cells | PMA/ionomycin-induced NF-kB luciferase reporter, luminescence | actives 0.53% (n = 330,000) | AID 435003 | inhibition, % at 4 µM; in the data active means inhibition above about 50%
# 697 NFkB inh: inhibitors of the PMA/ionomycin-induced NF-kB reporter in 697 B cells; 697 B-cell NF-kB luciferase reporter, 16 h; inhibition, % at 4 µM; actives 0.33% (n = 330,000); in the data active means inhibition above about 35%
# Jurkat NFkB conf: inhibitors of the PMA/ionomycin-induced NF-kB reporter in Jurkat cells, retest; inhibition, % at 4 µM; shares compounds with Jurkat NFkB inh; Jurkat NF-kB luciferase, 16 h; AID 435020; actives 27% (n = 2,700);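 active means inhibition reaching about 45% at 4 µM in either replicate, limit read from the data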;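 further: plate controls were PMA/ionomycin stimulated DMSO wells for no effect and unstimulated DMSO wells for full effect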
# 697 NFkB conf: lowers PMA/ionomycin-induced NF-kB signal in 697 B cells. shares compounds with 697 NFkB inh. 697 B-cell NF-kB luciferase, 16 h. inhibition, % at 4 µM. actives 35% (n = 2,000). AID 449746; in the data active means inhibition mostly above about 28%, no sharp cut-off; inactive means mostly below about 22%
# Gli antag conf: Gli-SUFU antagonism confirmation, single concentration; inhibition, % at 5 µM; shares compounds with Gli-Sufu antag; Sufu-KO-LIGHT cells, Gli luciferase reporter, luminescence; actives 40% (n = 2,500);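 active means mean inhibition at 5 µM reaching about 45%, limit read from the data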;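 further: plate controls were DMSO-treated cells for no effect and wells lacking cells for full effect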
# Gli cytotox: cytotoxic in Gli-SUFU antagonist counter-screen; Sufu-KO-LIGHT cells cytotoxicity, ATP luminescence; shares compounds with Gli-Sufu antag; AID 651994; actives 32% (n = 2,500); cytotoxicity, % at 5 µM;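 active means mean cytotoxicity at 5 µM above about 25%, limit read from the data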;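 further: cells exposed to compound overnight for roughly 16 to 18 hours; plate controls were DMSO wells with cells for no effect and medium without cells for full effect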
# Wnt3a counter: counter-screen for Gli-SUFU antagonists: Wnt3a reporter inhibition. shares compounds with Gli-Sufu antag. Wnt-LIGHT cells, Wnt3a-driven luciferase reporter, luminescence. inhibition, % at 6.25 µM. actives 20% (n = 2,500). AID 651995;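 active means mean inhibition above about 25%, limit read from the data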
# Starred values were filed as active, the others as inactive; i = inactive; u = inconclusive; x = not tested or not shown. A selection: hits, their analogues and other compounds. The true share with any hit is near 2.3%.
SMILES,TRPM1 prom inh,EBV LMP1 NFkB,Gli-Sufu antag,Shn3 3UTR inh,Jurkat NFkB inh,697 NFkB inh,Jurkat NFkB conf,697 NFkB conf,others
CCOCCCn1c(SCc2nc3ccccc3s2)nc2ccccc2c1=O,5,28,54,14,-29,-82,x,x,Gli antag conf=30;Gli cytotox=16;Wnt3a counter=-145
COc1cccc2oc3cc(C#CC4(O)CCCCC4)ccc3c(=O)c12,-25,-36,-34,-24,-213,-352,-99,-443,
CC(=O)CSc1nc2cc3c(cc2cc1C#N)OCCO3,24,-11,-150,39,-191,-305,-161,-389,
Cc1nn(C)c(C)c1CN(Cc1nc(CCC(C)C)no1)C(C)C,12,14,79*,76,53*,9,51*,x,Gli antag conf=73*;Gli cytotox=26*;Wnt3a counter=51*
C/C(=N\NC(=O)c1ccc(CSc2nncn2C)cc1)c1cccs1,-31,-1,-13,-8,-12,-10,x,x,
COc1ccc2cc(-c3ccccc3)ncc2c1,-36,-16,-125,-49,-202,-327,-131,-303,
N#Cc1c(NC(=O)c2ccccc2)sc2c1CCCCC2,-46,-31,7,-36,-179,-280,-138,-237,
N#Cc1cc2c(nc1SCc1nc3ccccc3[nH]1)CCC2,x,x,x,x,-169,-131,-56,x,
O=C1C=C(c2ccc3ncccc3c2)C[C@@H](c2ccc(F)cc2)C1,-10,2,8,-10,22,-10,x,x,
COc1ccc(Cn2c(C3CC3)nc3ccc(NC(C)=O)cc3c2=O)cc1,-56,-39,-91,-72,-131,-254,x,-199,
O=C(COc1ccccc1[N+](=O)[O-])Nc1ccc(NC(=O)c2cc3ccccc3o2)cc1,15,3,-24,-3,-3,-8,x,x,
c1ccc(N2CCN(c3cnc4ccccc4n3)CC2)cc1,-49,-39,4,-48,-152,-185,-98,x,
O=C(CCl)N1CCCC1c1ccc2c(c1)OCCO2 (stereo not drawn),90*,-31,0,-8,85*,52*,78*,67*,
O=C(Nc1nc2c(s1)CCCC2)C1COc2ccccc2O1 (stereo not drawn),6,19,-60,-3,-188,-333,-77,-364,
CCCCc1ccc(NC(=O)c2ccc(N(C)S(C)(=O)=O)cc2)cc1,26,33,5,12,50*,-30,54*,x,
O=C(O)c1ccccc1N=Cc1c(O)n(-c2nccs2)c(=O)c2ccccc12,20,16,0,1,19,42*,x,12,
Cc1cc(C)nc(Nc2nc(-c3ccccc3)cs2)n1,0,-54,-44,-27,-200,-466,-122,-349,
COc1ccc(C(=O)Nc2ccccc2C(=O)N/N=C/c2ccccn2)cc1OC,43,21,45,53,56*,-67,-21,x,
O=C(Nc1ccccc1)C(=O)c1c[nH]c2ccccc12,-32,-73,-74,-80,-215,-299,-143,-329,
O=C(O)c1cccc(COc2ccccc2Cl)c1,92*,74*,-103,89*,82*,67*,78*,43*,
Nc1cccc(-c2cn3cc(C(F)(F)F)cc(Cl)c3n2)c1,-17,-20,-112,-76,-194,-134,-46,x,
C=CCn1c(=N)c(C(=O)NCCCOC)cc2c(=O)n3cc(C)ccc3nc21,-2,-20,28,-10,-6,-1,x,x,
COc1cc(C)c(C)cc1S(=O)(=O)N1CCN(Cc2ccccc2)CC1,6,-4,50,-4,-28,-42,x,x,Gli antag conf=18;Gli cytotox=-4;Wnt3a counter=14
Cc1ccc2cc3cc(C(=O)N4CCCCC4C)oc3nc2c1 (stereo not drawn),-83,-46,-107,-73,-210,-329,-160,-290,
Cc1ccc(Nc2nc(-c3cccnc3)cs2)cc1C,-52,-72,-66,-123,-196,-257,-52,-125,
SMILES,TRPM1 prom inh,EBV LMP1 NFkB,Gli-Sufu antag,Shn3 3UTR inh,Jurkat NFkB inh,697 NFkB inh,Jurkat NFkB conf,697 NFkB conf,others
COc1cccc(NC(=O)COC(=O)C2CCCCC2)c1,0,-4,-17,5,-195,7,16,x,
Cc1nc(Nc2nc3c(c(=O)[nH]2)CCC3)nc2ccccc12,15,-20,-8,-22,85*,-182,57*,x,
COc1ccc(N(CC(=O)NC2CCCCCC2)S(=O)(=O)c2c(C)nn(C)c2C)cc1,-6,4,51,7,-8,-3,x,x,Gli antag conf=9;Gli cytotox=-6;Wnt3a counter=-34
COc1ccc2nc3cc(Cl)ccc3c(C#N)c2c1,-13,1,-9,3,0,-7,x,x,
Clc1ccc(-c2nc3n(n2)Cc2ccccc2-3)cc1,-14,-33,-122,-32,-116,-374,x,-301,
CCN1/C(=C/c2ccc3cccc(C)c3[n+]2CC)Sc2ccccc21,72*,-3,88*,51,92*,102*,77*,87*,
Cn1cc(Br)c(C(=O)Nc2sc3c(c2C#N)CCC3)n1,x,x,-3,-11,1,13,x,x,
CCCCCCCCNc1ncnc2ccccc12,9,-5,82*,70,71*,107*,68*,100*,
COc1ccc(CN(C)c2ccc(S(=O)(=O)N3CCN(C)CC3)cc2[N+](=O)[O-])cc1OC,13,24,74*,88*,68*,87*,75*,97*,Gli antag conf=74*;Gli cytotox=35*;Wnt3a counter=45*
O=C(Cc1ccc(Cl)cc1)OCC(=O)c1ccc[nH]1,-5,6,-1,-4,12,16,x,x,
O=C(CCCC(=O)c1ccc(O)cc1)c1ccc(O)cc1,-95,-1,-74,-81,-163,-223,-91,x,
O=C(Nc1ncc(Cc2ccccc2)s1)c1cccs1,-62,-37,3,-59,-173,-326,-116,-248,
O=[N+]([O-])c1ccc2nc(-c3ccc(Cl)cc3)n(OCc3ccccc3)c2c1,-55,-43,-57,-20,-199,-241,-89,x,
